Some compounds were tested as several samples or in several runs, with calls that do not always agree. Active and inactive are the calls of the source. The calls were made as follows: active = hit-call score of the fitted dose curve at least 0.9, where 1 is the maximum; inactive = score below 0.9.
Experiment: ATG_GATA_CIS: Attagene CIS-FACTORIAL HepG2 Assay for human GATA Binding Protein (AID 2282944)
Details: HepG2 GATA cis-element reporter, Attagene multiplex mRNA; actives raise or lower the signal
Method: ATG_CIS is a cell-based, multiplexed-readout assay that uses HepG2, a human liver cell line, with measurements taken at 24 hours after chemical dosing in a 24-well plate.ATG_GATA_CIS is one of 52 assay component(s) measured or calculated from the ATG_CIS assay. It is designed to make measurements of mRNA induction, a form of inducible reporter, as detected with fluorescence intensity signals by Reverse transcription polymerase chain reaction (RT-PCR) and Capillary electrophoresis technology.Data from the assay component ATG_GATA_CIS was analyzed into 1 assay endpoint. This assay endpoint, ATG_GATA_CIS, was analyzed with bidirectional fitting relative to DMSO as the negative control and baseline of activity. Using a type of inducible reporter, measures of mRNA for gain or loss-of-signal activity can be used to understand the reporter gene at the transcription factor-level as they relate to the gene GATA1. Furthermore, this assay endpoint can be referred to as a primary readout, because this assay has produced multiple assay endpoints where this one serves a reporter gene function. To generalize the intended target to other relatable targets, this assay endpoint is annotated to the dna binding intended target family, where the subfamily is GATA proteins.
Human liver HepG2 cells are transiently transfected with multiple reporter transcription units (MRTUs) in 6-well plates using FuGene 6 reagent (Roche; 3 ml FuGene/1 mg DNA). The MRTU constructs are regulated by a cis-regulating element (promoter). […] A major difference between the CIS and TRANS system is that in CIS activities of endogenous TFs are measured, whereas the TRANS assay evaluates changes in activities of exogenous, chimeric NR-Gal4 proteins. […] At the end of 24 hour incubation, total RNA was isolated using TriZol reagent (Invitrogen). The isolated RNA is then reverse-transcribed using oligo(dT) primer and Mo-MLV reverse transcriptase (Invitrogen) with DNAse I (Ambion) treatment for 30 min. The one-tenth of the produced cDNA was amplified by PCR using Taq DNA polymerase (Invitrogen) and two reporter sequence-specific primers. The PCR products were fluorescently labeled by primer extension with 6-arboxyfluorescein (6-FAM) 5'-labeled reporter sequence-specific primer (2 min at 95 C, 20 s at 68 C and 10 min at 72 C) and these products were digested with 5U of HpaI (New England Biolabs) for 2h at 37 C. The fragments were purified using Qiaquick PCR columns (Qiagen), analyzed on an ABI 3130xL genetic analyzer (Applied Biosystems) with peak positions identified by using a set of X-rhodamine (ROX)-labeled MapMarker1000 molecular weight standards (BioVentures). The raw capillary electrophoresis data was processed using Attagraph software (Attagene).

Structure (SMILES)	outcome	AC50
Cc1oc2c(NC(=O)c3c(Cl)cccc3Cl)cccc2c1C(C)(C)O	inactive	–
CCN(Cc1cccnc1)C(=O)c1cccc(Cl)c1[C@]1(C)C(=O)N(Cc2ccc(OC)cc2OC)c2ccc(Cl)cc21	inactive	–
CCCCCCCCN(C)CCCCCCCC	inactive	–
Oc1ccc2ccccc2c1	inactive	–
c1ccc2n[nH]nc2c1	inactive	–
Clc1cc(Cl)c2c(c1)N=C1CCCCCN1C2	inactive	–
Cc1c2ccccc2c(C)c2c1ccc1ccccc12	inactive	–
CCCCCCCCCC(=O)O	inactive	–
COc1cccc([C@H](O)C2CCN(CCc3ccc(F)cc3)CC2)c1OC	inactive	–
O=CCCCC=O	inactive	–
CCCOC(=O)c1cc(O)c(O)c(O)c1	inactive	–
CN(C[C@@H](CC[N+]12CCC(C3CCCCC3)(CC1)CC2)c1ccc(Cl)c(Cl)c1)C(=O)c1cc(C(F)(F)F)cc(C(F)(F)F)c1	inactive	–
CC(C)(C)c1csc(-c2cc3cc(OCc4ccccc4CC(=O)O)ccc3o2)n1	inactive	–
CCCCCCCCOC(=O)c1cc(O)c(O)c(O)c1	inactive	–
Cc1ncc(CO)c(CO)c1O	inactive	–
c1ccc(C[n+]2cccc3ccccc32)cc1	inactive	–
O=C=NCCCCCCN=C=O	inactive	–
CC(C)(O)c1ccc(CNC(=O)c2cccnc2Oc2ccc3nonc3c2)cc1	inactive	–
C[C@]12CC[C@@H]3c4ccc(O)cc4CC[C@H]3[C@@H]1CCC2=O	inactive	–

Structure (SMILES)	outcome	AC50
CCCCCCCCCCCO	inactive	–
OC12N=C(c3ccccc3)SC1Cc1cc(Cl)ccc12 (stereo not given)	inactive	–
CC/C(=C(/CC)c1ccc(O)cc1)c1ccc(O)cc1	inactive	–
CCOC(=O)O[C@H](C)OC(=O)c1ccc2c(c1)cc(C(=O)NC1CCN(C(C)C)CC1)n2Cc1cc(-c2ccc(Cl)s2)on1	inactive	–
CCCCOC(=O)c1ccc(O)cc1	inactive	164 µM (active)
Oc1ccccc1	inactive	–
CN(C)c1ccc(C(=C2C=CC(=[N+](C)C)C=C2)c2ccc(N(C)C)cc2)cc1	inactive	–
COc1cc(C(=O)NC2CCN(C)CC2)ccc1Nc1ncc2c(n1)N(C1CCCC1)CC(F)(F)C(=O)N2C	inactive	–
NCc1cccc(C2CCN(C(=O)c3ccc(C#Cc4ccccc4F)o3)CC2)c1	inactive	–
O=C1CCC(C2CCCCC2)CC1	inactive	187 µM (active)
CCCCOC(=O)CC(CC(=O)OCCCC)(OC(C)=O)C(=O)OCCCC	inactive	–
CC(C)(C)c1cc(/C=C2\SC(N)=NC2=O)cc(C(C)(C)C)c1O	inactive	–
CCCC(=O)OCCC(C)C	inactive	–
c1ccc2ccccc2c1	inactive	–
O=c1c(-c2ccc(O)cc2)coc2cc(O)cc(O)c12	inactive	–
CCCCCCCCOc1ccc(C(=O)c2ccccc2)c(O)c1	inactive	–
CC(=O)N1CCN(c2ccc(OC[C@H]3CO[C@](Cn4ccnc4)(c4ccc(Cl)cc4Cl)O3)cc2)CC1	inactive	–
CO[C@H]1/C=C/O[C@@]2(C)Oc3c(C)c(O)c4c(O)c(c(/C=N/N5CCN(C)CC5)c(O)c4c3C2=O)NC(=O)/C(C)=C\C=C\[C@H](C)[C@H](O)[C@@H](C)[C@@H](O)[C@@H](C)[C@H](OC(C)=O)[C@@H]1C	inactive	–
CCCCCCCCCCCCO	inactive	–

Reference: PubChem BioAssay (EPA / NIEHS)
